# Test results: PubChem BioAssay AID628 (Vanderbilt High Throughput Screening Facility, 2007)
# About 2,200 (3.4%) of roughly 64,000 compounds were called active. For the sample, actives were picked, then their nearest neighbours and some compounds at random. A number with no mark means an inactive call.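 How the source made its calls: active means calcium fluorescence response, raw or row-and-column corrected B-score, differing from the plate sample mean either way at a set confidence level, mostly lower; inactive means the rest.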
# Molecular target: Muscarinic acetylcholine receptor M1 (Rattus norvegicus) (UniProt P08482)
# Test: antagonists of rat M1 muscarinic receptor (AID 628)
# Details: CHO-M1 cells, Fluo-4 calcium, ACh EC80 antagonist mode; at 10 µM; active compounds read low
# Sequence of Muscarinic acetylcholine receptor M1 (Rattus norvegicus) (P08482 whole entry, looked up): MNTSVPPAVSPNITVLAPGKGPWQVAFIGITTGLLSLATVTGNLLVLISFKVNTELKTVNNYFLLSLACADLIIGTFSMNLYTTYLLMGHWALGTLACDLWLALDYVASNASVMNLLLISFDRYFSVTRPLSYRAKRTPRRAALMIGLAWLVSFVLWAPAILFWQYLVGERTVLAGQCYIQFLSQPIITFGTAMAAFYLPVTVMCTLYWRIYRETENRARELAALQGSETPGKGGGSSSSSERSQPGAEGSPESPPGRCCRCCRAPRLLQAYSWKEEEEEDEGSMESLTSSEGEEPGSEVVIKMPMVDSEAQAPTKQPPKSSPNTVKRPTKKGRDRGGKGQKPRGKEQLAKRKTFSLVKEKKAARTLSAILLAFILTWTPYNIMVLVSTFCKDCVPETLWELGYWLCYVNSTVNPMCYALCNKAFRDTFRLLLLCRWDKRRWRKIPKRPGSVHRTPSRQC
row,SMILES,B-score
1,O=C(COc1ccc(Cl)cc1)Nc1ccccc1CO,0.609
2,Cc1ccc(C(=O)NC2CCN(C(=O)N3CCOCC3)CC2)cc1,-0.472
3,COc1cccc(-c2cc3nc4c(c(N5CCC6(CC5)OCCO6)n3n2)CCCC4)c1,-0.0679
4,CC(C)CNS(=O)(=O)c1ccc(OCC(=O)Nc2ccc3c(c2)OCO3)c(Cl)c1,0.138
5,COC(=O)c1cc(OC)c(OC)cc1NC(=O)C1CCCO1 (stereo not drawn),-0.418
6,C(=N\n1cnnc1)/c1cccnc1,-0.0308
7,O=C(CC(NCCN1CCOCC1)C(=O)O)Nc1cccc(Cl)c1 (stereo not drawn),-0.31
8,CCOC(=O)CSc1nnc(NC(=O)c2cccc(S(=O)(=O)N3CCCCC3)c2)s1,-1.2
9,COc1cc(OC)c(C(=O)NC2CCCCCC2)cc1OC,-1.64
10,CCN1CCN(C(=O)CN(C)S(=O)(=O)c2ccc(OC)cc2)CC1,0.444
11,O=C(Nc1ccncc1)c1cc2ccccc2o1,1.08
12,Cc1ccc(-n2ncc3c(N4CCN(c5ccc(F)cc5)CC4)ncnc32)c(C)c1,-0.0379
13,N#Cc1c2c(c(N3CCN(CCO)CC3)n3c1nc1ccccc13)CCCC2,-0.206
14,CCOc1cc(C)c(Cl)cc1S(=O)(=O)n1nnc2ccccc21,0.583
15,CCn1c(SCC(=O)Nc2cc(C)c(Cl)cc2OC)nnc1-c1ccco1,0.0151
16,CC(NC(=O)COc1ccccc1)C(=O)NC1=NCCS1 (stereo not drawn),-0.755
17,Cc1ccc(C(c2sc3nc(C)nn3c2O)N2CCN(c3ccccc3)CC2)cc1 (stereo not drawn),0.39
18,Cn1c(CCN2CCCCCC2)nc2cc(NC(=O)Nc3ccccc3)ccc21,-12.1 (active)
19,CCN1C(=O)/C(=C\N2CCN(c3cccc(Cl)c3)CC2)SC1=S,0.609
20,O=C(CS(=O)(=O)c1cn(Cc2ccc(Cl)cc2)c2ccccc12)N1CCOCC1,0.274
21,CNC(=O)CN1C(=O)c2ccccc2S1(=O)=O,0.00139
22,CCOC(=O)N1CCN(C(=O)C2CCCN(c3ncnc4c3sc3cccc(F)c34)C2)CC1 (stereo not drawn),-6.95 (active)
23,CCCN1CC=C2C(C#N)=C(N)C(C#N)(C#N)C(c3cc(OC)ccc3OC)C2C1 (stereo not drawn),-2.33 (active)
24,CN(C)S(=O)(=O)c1ccc(Oc2ccc(S(=O)(=O)N(C)C)cc2)cc1,-0.154
25,CN(C)Cc1c(C#N)c2ccccc2n1C,0.566

row,SMILES,B-score
1,COc1ccccc1-c1cc(C(=O)NCCCn2ccnc2)no1,-0.17
2,Cc1n[nH]c(C)c1S(=O)(=O)N1CCCC(C(=O)NCC2COc3ccccc3O2)C1 (stereo not drawn),0.422
3,CCOC(=O)C1CCN(Cc2coc3ccc(Cl)cc3c2=O)CC1,-5.08 (active)
4,COc1cccc2sc(Nc3nc(C)c(C(C)=O)s3)nc12,-5.09 (active)
5,CC1(C)Cc2c(sc3nc4n(c(=N)c23)CCCCC4)CO1,-2.66 (active)
6,CCOC(=O)C1CCN(C(=O)C2CCN(S(=O)(=O)N3CCCC3)CC2)CC1,-0.822
7,CC(=O)c1c(N)n(C)c(=O)n(C)c1=O,0.343
8,O=C(CCN1C(=O)c2ccccc2C1=O)Nc1ccncc1,-0.0156
9,N#Cc1c(NC(=O)CCCN2C(=O)c3ccccc3C2=O)oc(-c2ccccc2)c1-c1ccccc1,2.29 (active)
10,N#Cc1c2c(c(-c3ccccc3)[nH]c1=O)CCCC2,-0.0345
11,CN1CCN(c2ccc(NC(=O)COc3ccc(Cl)cc3Cl)cc2)CC1,-3.05 (active)
12,O=S(=O)(Nc1ccc2nc(-c3ccco3)[nH]c2c1)c1ccccc1,-0.153
13,CCOC(=O)N1CCC(Nc2c(NCCN3CCN(c4cccc(Cl)c4)CC3)c(=O)c2=O)CC1,0.00829
14,CC(C)OCCCNc1ncnc2c1[nH]c1ccc(F)cc12,-5.34 (active)
15,Cc1ccc(Cn2c(NC(=O)c3ccco3)nc3ccccc32)cc1,0.141
16,CCN1CCN(c2c(Cl)cccc2NC(=O)c2ccc(Br)o2)CC1,-6.97 (active)
17,COCCN(C(=O)CCC(=O)Nc1ccccn1)C(C(=O)NCCC(C)C)c1ccc(OC)cc1 (stereo not drawn),-2.46 (active)
18,O=C(Nc1cccc(F)c1)c1ccc(S(=O)(=O)N2CCCC2)cc1,-0.622
19,O=C(CSc1nc2ccccc2[nH]1)c1cccs1,0.722
20,CC(Nc1nc(N2CCCC2)nc2ccccc12)c1ccccc1 (stereo not drawn),-1.8
21,CCOc1ccccc1C1CC(c2ccccc2)Nc2nc(N)nn21 (stereo not drawn),0.59
22,CCc1ccccc1N(CC(=O)NCCSCc1ccco1)S(C)(=O)=O,0.00624
23,COc1ccc(F)cc1S(=O)(=O)Nc1ccc2c(c1)OCO2,0.86
24,CCOC(=O)C1CCN(c2ncnc3c2oc2ccc(Br)cc23)CC1,1.09
25,Cc1ccnc(SCCn2c(N(C)Cc3ccccc3)nc3c2c(=O)n(C)c(=O)n3C)n1,0.589

row,SMILES,B-score
1,Cn1c(C(=O)NCCCN2CCCCC2)cc2sccc21,-1.16
2,CN(CC(=O)NC1CCCCC1)S(=O)(=O)c1ccc(Br)s1,-1.64
3,Cc1noc(C)c1CSc1nnc2ccc3ccccc3n12,0.103
4,O=c1ccc2cc(S(=O)(=O)N3CCN(c4ccccc4)CC3)ccc2o1,3.23 (active)
5,CCCC(=O)Nc1ccc(Cl)c(NC(=O)c2ccc(Br)o2)c1,0.768
6,CCCN(CCC)CCNC(=O)c1cc2c(C)nc3ccccc3c2o1,0.00891
7,CCOc1ccccc1NC(=O)CCc1ccc(C)o1,0.759
8,O=C(O)[C@@H]1CCCN1c1ncnc2sc3c(c12)CCC3,0.0259
9,COc1ccc(N2CCN(Cc3cc(=O)oc4ccc5ccccc5c34)CC2)cc1,0.836
10,COC(=O)c1cc(NC2c3ccccc3C(=O)N2c2ccc(Cl)cn2)cc(C(=O)OC)c1 (stereo not drawn),0.743
11,Cc1cccc(N2CCN(Cc3c(C)n(C)n(-c4ccccc4)c3=O)CC2)c1C,-9.51 (active)
12,Cc1ccccc1C(OCC(O)CN1CCCCC1CCO)c1ccccc1 (stereo not drawn),-3.65 (active)
13,O=c1c(-c2ccccc2)coc2c(CN3CCOCC3)c(O)ccc12,-0.686
14,O=C(CN1C(=O)CSc2ncccc21)N1CCOCC1,-0.0388
15,Cc1cc(N2C(=O)C(=O)/C(=C(/O)c3ccc(Cl)cc3)C2c2cccc(Br)c2)no1 (stereo not drawn),0.0445
16,CSC1=NCCN1C(=O)c1ccc(S(=O)(=O)N2CCOCC2)cc1,-0.648
17,CCN(CCCCOC(=O)c1ccc(OC)c(OC)c1)C(C)Cc1ccc(OC)cc1 (stereo not drawn),-14.7 (active)
18,COc1ccc(OC)c(NC(=O)Cn2c(=O)oc3ccccc32)c1,-0.343
19,O=C(Nc1cccnc1)c1noc2c1CCCCC2,2.01 (active)
20,O=C(O)c1cc(S(=O)(=O)N2CCCCCC2)c(Cl)cc1Cl,-0.939
21,CCCCCCOC(=O)NCC(O)c1ccccc1 (stereo not drawn),0.126
22,Cc1ccc2nc(NC3=NCN(CCc4ccccc4)CN3)nc(C)c2c1,-5.98 (active)
23,CCOC(=O)c1[nH]c2ccc(OC)cc2c1NC(=O)N1CCOCC1,0.577
24,CC(C[N+](C)(C)C)OC(N)=O (stereo not drawn),-15 (active)
25,COCCNCCOCCOc1cccc(OC)c1,0.826

row,SMILES,B-score
1,Cn1cccc1C(=O)NC(=O)COC(=O)Cc1coc2ccc3ccccc3c12,-0.0274
2,COc1ccc2oc(=O)c(C(=O)N3CCN(c4ccccc4F)CC3)cc2c1,0.203
3,Cc1ccc(C)c(N2CCN(S(=O)(=O)c3ccc4c(c3)oc(=O)n4C)CC2)c1,0.182
4,Cc1ccc(-c2csc3nnc(SCC(=O)NCc4ccco4)n23)cc1,-10.4 (active)
5,CC1(C)CC(=O)C=C(NCCCNC2CCCCC2)C1,-0.705
6,CCOC(=O)Cn1c2c(c(-c3ccccc3OC)cc1=O)CCCC2,-0.0571
7,Cc1ccccc1Cn1c(=O)[nH]c2ccccc21,-1.7
8,O=C(OCc1ccccc1F)c1ccc2c(c1)OCCO2,0.0701
9,CC(=O)N1CCN(C(=O)c2cccc(S(=O)(=O)Nc3ccc(C)cc3)c2)CC1,-0.171
10,Cn1c(=O)c2c(nc(OCc3cccnc3)n2Cc2ccccc2)n(C)c1=O,-0.0901
11,O=C(c1cccc(S(=O)(=O)N2CCOCC2)c1)N1CCOCC1,0.238
12,CC(C)C1C2=C(CC(C)(C)CC2=O)ON1c1ccccc1 (stereo not drawn),-0.269
13,Cc1c(C(=O)NCC2CCCO2)sc2nc(-c3ccccc3)cn12 (stereo not drawn),0.0376
14,CCS(=O)(=O)n1nc(-c2ccc(OC)cc2)nc1SC,0.364
15,C/C(CC(O)(/C=N/O)c1ccccc1)=N\O (stereo not drawn),0.581
16,CCOc1cc(S(=O)(=O)NCc2ccc3c(c2)OCO3)ccc1F,0.637
17,CCc1c(C)sc(NC(=O)c2ccc(Br)o2)c1C(=O)OC,-0.053
18,CCOC(=O)N1CCC(NC(=O)COc2cc(=O)n(C)c3ccccc23)CC1,0.854
19,Cn1c(=O)cc(OCCCC(=O)N2CCN(c3ccccn3)CC2)c2ccccc21,-0.727
20,CCOC(=O)CCc1c(C)c(C#N)c2[nH]c3ccccc3n2c1=O,-0.0991
21,O=C(CSc1nnc(-c2cccs2)n1Cc1ccco1)c1ccc2c(c1)OCO2,0.219
22,COCCCNC(=O)Cn1cc(C(=O)C2CC2)c2ccccc21,1.18
23,Cc1c(C(=O)OCC(=O)N(CCC#N)c2ccccc2)oc2c1ccc1ccccc12,0.252
